An excerpt weighted towards active compounds, which were near 21% of everything screened.
Pf growth 48h = P. falciparum growth inhibition at 48 hours (one generation); 5.9% of 310,000 active; AID 504832; Potency, µM (highest dose often 28.7 µM), most hits filed as inhibitors; P. falciparum luciferase growth in erythrocytes, 48 h
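Cell-based growth assay: transgenic P. falciparum expressing firefly luciferase, cultured in red cells within RPMI 1640 containing 0.5% w/v Albumax, 24 mM bicarbonate and gentamycin. A drop in luciferase activity indicates inhibition.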
Shiga toxin inh = inhibitors of Shiga toxin in Vero cells | Vero cells, Shiga toxin protein synthesis inhibition reporter | inhibition, % at 38.7 µM | 9.2% of 290,000 active | AID 2315; in the data active = inhibition mostly above about 28%, no sharp cut-off; inactive = mostly below about 43%
Cycloheximide cs = affects cycloheximide protein synthesis inhibition readout, counter-screen; cell reporter, cycloheximide protein synthesis inhibition counterscreen; max response, %; 12% of 300,000 active; in the data active = max response mostly above about 13%, no sharp cut-off; inactive = mostly below about 14%; note: read at 38.3 µM for the half of the compounds with a filed dose
Pf growth 96h = P. falciparum growth inhibition at 96 hour, primary screen for plastid delayed-death inhibitors | P. falciparum luciferase reporter growth, 96 h | Potency, µM (doses to about 28.7 µM), actives largely listed as inhibitors | 6.9% of 320,000 active
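Plates of compound plus infected erythrocytes (2% hematocrit, 0.05% parasitemia final) incubate 96 hours, 37 C, 5% CO2. Detection reagent added; reduced luminescence from the parasites' luciferase reporter flags inhibition.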
Large screens that a line does not name were inactive. Unless noted, calls come from the whole dose curve; as a rule, active = well fitted inhibition curve with a large enough effect; inconclusive = small, poorly fitted or top-dose-only effect, or another doubt; inactive = no such curve, though single readings can be large or run the other way.

CC1CCC2(CC1)NC(=O)N(CC(=O)NC(=O)Nc1ccc3c(c1)OCCO3)C2=O (stereo not given)	none
CCO[C@@H]1OC(C(N)=O)=C[C@H](c2cn(C(C)=O)c3ccccc23)[C@H]1CCCO	none
O=C(Nc1cccc(S(=O)(=O)NC2=NCCC2)c1)c1ccc(=O)[nH]c1	none (no result: Shiga toxin inh, Cycloheximide cs)
Cc1ccc(CNc2ncnc3cc(Cl)ccc23)cc1	Pf growth 48h inconclusive, Pf growth 96h inconclusive
N#Cc1ccc(C(=O)N2CCN(C(=O)C3CCCO3)CC2)cc1 (stereo not given)	Pf growth 48h inconclusive (no result: Shiga toxin inh, Cycloheximide cs)
COc1ccc(C(=O)NC(C(=O)NCc2ccccn2)C(C)C)cc1 (stereo not given)	none (no result: Pf growth 48h)
COc1cccc2cc(C(=O)Nc3ccc(S(=O)(=O)NCC4CCCO4)cc3)c(=O)oc12 (stereo not given)	Pf growth 48h 2.08µM
Cc1cccc(N2CCN(C3=NC(=O)/C(=C\c4cn[nH]c4-c4ccccc4)S3)CC2)c1	Pf growth 48h 5.2µM, Pf growth 96h 12µM
CCCN(C(=O)c1ccc([N+](=O)[O-])c(C)c1)c1c(N)n(Cc2ccccc2)c(=O)[nH]c1=O	none (no result: Shiga toxin inh, Cycloheximide cs)
CC(C)(C)OC(=O)N1Cc2ccccc2C[C@H]1C(=O)NCC(=O)NC1CCCCC1	Pf growth 48h inconclusive, Pf growth 96h inconclusive
O=C(NNC(=O)C1COc2ccccc2O1)c1ccccc1O (stereo not given)	none (no result: Shiga toxin inh, Cycloheximide cs)
CNc1nc(SCC(=O)Nc2ccc(Cl)c(Cl)c2)nc(N2CCOCC2)n1	none
CCOc1ccccc1NC(=O)N1CCCC(c2nc3c(nnn3Cc3ccc(C)cc3)c(=O)[nH]2)C1 (stereo not given)	Pf growth 48h 4.1µM
O=C(OCc1cc([N+](=O)[O-])cc2c1OCOC2)c1ccc2ccccc2n1	none
CC(C)c1nn2c(=O)cc(COc3cccc(NC(=O)c4ccco4)c3)nc2s1	Pf growth 96h inconclusive
Cc1ccc(NC(=O)CSCc2ccc(F)cc2)cc1	Shiga toxin inh 76, Cycloheximide cs 51
Cc1nc2c(sc3nc(N4CCOCC4)c4c(c32)CC(C)(C)OC4)c(-c2ccc(Cl)cc2)c1C(=O)O	Pf growth 48h 13µM, Pf growth 96h 9.3µM
Cn1c(N)c(C(=O)COC(=O)/C=C/c2cccc(F)c2)c(=O)n(C)c1=O	Pf growth 48h 12µM (no result: Shiga toxin inh, Cycloheximide cs)
COc1cccc(C2/C(=C(/O)c3ccc4c(c3)CC(C)O4)C(=O)C(=O)N2CC2CCCO2)c1 (stereo not given)	none
Cc1cc(NC(=O)c2ccc(Br)c([N+](=O)[O-])c2)no1	none
COc1cc(/C=C2\C(=N)N3N=C(S(=O)(=O)CC(C)C)SC3=NC2=O)ccc1OC(=O)c1ccco1	Pf growth 96h inconclusive
CC(C)CC(c1nnnn1C1CCCC1)N1CCN(c2ccccc2F)CC1 (stereo not given)	none
O=C(OCC(=O)N1CCN(C(=O)c2ccco2)CC1)c1cc(-c2ccccc2)nc2ccccc12	none (no result: Pf growth 48h)
Nc1ccc(N2CCN(c3ccccc3)CC2)c(F)c1	Shiga toxin inh 57, Cycloheximide cs 14
CCNC(=O)COC(=O)c1csc2c1CCCC2	none
O=C(c1ccc(F)cc1F)N1CCN(S(=O)(=O)c2ccc3c(c2)OCCO3)CC1	Pf growth 48h inconclusive, Pf growth 96h 9.3µM (no result: Shiga toxin inh, Cycloheximide cs)
COC(=O)c1cccc(NC(=O)c2cccc([N+](=O)[O-])c2)c1	none (no result: Shiga toxin inh)
O=C(CSc1nc(O)cc(=O)n1-c1ccccc1)c1ccc(Br)cc1	Cycloheximide cs 24.4
CCCCN(CC)C(=O)c1ccc(Cl)c(Cl)c1	Cycloheximide cs 14 (no result: Pf growth 96h)
CCn1c(-c2cc(Br)cc(OC)c2O)nc2cc(S(=O)(=O)N(C)C)ccc21	Pf growth 48h inconclusive, Pf growth 96h 12µM
COC(=O)C1=C(C(=O)OC)[C@@H]2N(C)c3ccccc3[C@@]23C[C@@H](CO)N(C(=O)NCCBr)C3=N1	Pf growth 48h 9.28µM, Pf growth 96h inconclusive
O=C(NCc1ccco1)C1CC(c2ccc(Cl)cc2)=NO1 (stereo not given)	Cycloheximide cs 27
COc1cc(C(=O)OC(C)C(=O)NC2CCCCC2C)c([N+](=O)[O-])cc1OC (stereo not given)	none (no result: Shiga toxin inh, Cycloheximide cs)
O=C(/C=C/c1ccc(Cl)cc1Cl)N1CCN(c2ccccc2[N+](=O)[O-])CC1	none
CCOC(=O)/C(=C/c1c[nH]c2ccccc12)NC(C)=O	none
COc1ccc(-c2csc(N(CCCN(C)C)C(=O)c3ccc(C)cc3)n2)cc1	Pf growth 48h 8.3µM, Pf growth 96h inconclusive
O=C(/C=C/NNC(=O)c1cccc(Br)c1)c1cccc(Br)c1	Pf growth 48h 9.28µM (no result: Pf growth 96h)
CNC(=O)Nc1cccc(C(F)(F)F)c1	none (no result: Pf growth 96h)
Cc1ccc(Nc2nc(CSc3nnc(-c4cccs4)o3)cs2)cc1	Shiga toxin inh 74, Cycloheximide cs 48, Pf growth 96h inconclusive
COc1ccc(NC(=O)NC2CCCCCCC2)cc1	Shiga toxin inh 61, Cycloheximide cs 45
COc1cccc(OC)c1OCCCNC1CCCC1	Pf growth 96h inconclusive
NC(=O)[C@H]1CC2(CC(c3cccc(NC(=O)CC(c4ccccc4)c4ccccc4)c3)=NO2)CN1C(=O)CC(c1ccccc1)c1ccccc1 (stereo not given in full)	Pf growth 48h 12µM, Pf growth 96h inconclusive
CCOC(=O)c1cnc(-c2ccccc2)nc1N1CCOCC1	Pf growth 48h inconclusive
COc1ccc(Cc2nnc(NC(=O)c3ccccc3C)s2)cc1	Pf growth 96h 2.08µM
CCOc1cccc(CN2CCC(CCC(=O)NC3CC3)CC2)c1O	none
O=C(CSc1ccc(-c2ccccc2)nn1)N1CCCCC1	Shiga toxin inh 71.6, Cycloheximide cs 30.9
O=C(Nc1ccc(Br)cn1)c1cccc(C(=O)Nc2ccc(Br)cn2)c1	none (no result: Pf growth 48h)
CCCCCc1cc(=O)oc2c(C(CCN3CCN(c4ccccc4)CC3)c3ccc(N(C)C)cc3)c(OC)cc(OC)c12 (stereo not given)	Pf growth 48h inconclusive, Pf growth 96h inconclusive
O=C(O)c1ccc2c(c1)OCCCO2	none
O=C1CSC(c2ccccn2)N1c1cccc(Cl)c1 (stereo not given)	Pf growth 96h inconclusive
CCC(=O)Nc1ccc(NC(=O)c2ccco2)c(OC)c1	Shiga toxin inh 67, Cycloheximide cs 30, Pf growth 96h inconclusive
Cc1ccc(NC(=O)Cc2ccc(F)cc2)cc1	Cycloheximide cs 21 (no result: Pf growth 96h)

High-throughput results: PubChem, National Center for Advancing Translational Sciences (NCATS)
